Sampled rows, rich in hits. Any-hit rate of the full collection: about 6%.
D1 antagonist: Antagonist of Human D 1 Dopamine Receptor: qHTS; D(1A) dopamine receptor (Homo sapiens), P21728; HEK293 TREx D1 cells, calcium flux, dopamine EC80; hits give low values; activity change, negative = inhibition, % at 10 µM; hit rate 3.2% among 360,000; AID 504652, 2011; in the data active = activity change below about -30%
Target sequence (P21728 whole entry, looked up): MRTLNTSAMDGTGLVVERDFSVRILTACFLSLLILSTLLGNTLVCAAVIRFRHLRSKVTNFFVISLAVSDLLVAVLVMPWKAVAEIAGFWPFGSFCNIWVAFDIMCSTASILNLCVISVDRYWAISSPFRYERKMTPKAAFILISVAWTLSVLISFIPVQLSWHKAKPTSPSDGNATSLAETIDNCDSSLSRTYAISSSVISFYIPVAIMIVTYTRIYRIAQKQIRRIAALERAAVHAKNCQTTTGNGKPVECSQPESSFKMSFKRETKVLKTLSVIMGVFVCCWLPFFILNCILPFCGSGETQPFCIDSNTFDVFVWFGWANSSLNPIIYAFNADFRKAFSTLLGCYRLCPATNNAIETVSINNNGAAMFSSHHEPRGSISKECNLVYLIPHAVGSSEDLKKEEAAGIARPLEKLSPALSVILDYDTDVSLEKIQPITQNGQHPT
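Calcium flux readout: force-coupled, inducible Hek293 Trex D1 line, cells induced overnight at 30 C with tetracycline, dye-loaded 30–90 min at RT. Antagonism scored against EC80 dopamine challenge given 180 s after compound.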
D1 ag: Allosteric Agonists of the Human D1 Dopamine Receptor: qHTS | activation, % at 2 µM | D(1A) dopamine receptor (Homo sapiens), P21728 | HEK293 T-REx D1 cells, calcium flux, agonist mode | hit rate 1% among 360,000 | AID 504660, 2011; in the data active = activation above about 30%
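Inducible HEK293 T-REx D1 cells, force-coupled to calcium signalling, were plated at 4000 cells/well with tetracycline and held overnight at 30 C. After no-wash calcium dye loading, compound-evoked calcium rise over 180 s flagged agonists.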
D1 potentiator: Potentiators of Human D1 Dopamine Receptor: qHTS; D(1A) dopamine receptor (Homo sapiens), P21728; HEK293 TREx D1 cells, calcium flux, dopamine EC20 potentiation; potentiation, % at 10 µM; hit rate 0.036% among 360,000; in the data active = potentiation above about 30%
D3 antag: qHTS of D3 Dopamine Receptor Antagonist: qHTS. D3R cells, DiscoveRx beta-arrestin luminescence, antagonist mode; hits give low values. max response, negative = inhibition, %. hit rate 2.5% among 360,000. AID 652054, 2013; in the data active = max response below about -50%; inconclusive = no clear call, values can overlap the other calls
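Cells plated overnight at 1500 cells/well, then exposed to library compounds with dopamine controls for 90 minutes at 37 degrees C. DiscoveRx reagent added for 30–60 minutes at room temperature; luminescence read, quantitative HTS format.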
D3 ag: qHTS of D3 Dopamine Receptor Agonist: qHTS. D3R DiscoveRx beta-arrestin cells, luminescence, 90 min. D(3) dopamine receptor (Homo sapiens), P35462. max activation, %. hit rate 0.58% among 410,000; in the data active = max activation above about 30%
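Agonist mode: compounds and dopamine controls were applied to plated cells for 90 min at 37 degrees C after an overnight attachment at 1500 cells/well. Luminescent read-out followed 30 - 60 minutes at room temperature with DiscoveRx detection reagent.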
Large screens that a line does not name were inactive; ! = a repeat was not active.

COc1ccc(CCn2c(C)nc3c(c(=O)c4ccccc4n3C)c2=O)cc1	none
Cn1c(=O)cc(OCC(=O)NCCCN2CCN(c3ccccc3F)CC2)c2ccccc21	D3 antag inconclusive
COc1ccc(NC(=O)c2cc(-c3ccc4c(c3)OCO4)on2)c(OC)c1	none (no result: D3 antag)
O=C(Nc1ccc(OC(F)F)c(Cl)c1)Nc1ccc2c(c1)OCO2	D1 antagonist -35.9
CN(C)c1ccc(NC(=O)CN2CCC(O)(c3ccccc3)CC2)cc1	D3 antag -79
CCCCCCCN(CC)CCCC(O)c1ccc(NS(C)(=O)=O)cc1 (stereo not given)	none (no result: D1 antagonist, D1 ag, D1 potentiator, D3 antag)
COc1cc(/C=N\n2nnnc2N)ccc1OCc1ccc(F)cc1	D3 antag -54.1
COc1ccc(CN2C(=O)C(C)Nc3ncnc(N4CCOCC4)c32)cc1 (stereo not given)	none (no result: D1 antagonist, D1 ag, D1 potentiator)
COC(=O)c1ccccc1NC(=O)C1CCCC1	none
CCn1c(O)c(N=NC(=O)CNC(=O)c2ccccc2F)c2ccccc21	D3 antag -74
C#CCNC(=O)C[C@@H]1C[C@@]2(C(=O)OCC)CCC=C2N(Cc2ccc(Cl)cc2Cl)C1=O	none (no result: D1 antagonist, D1 ag, D1 potentiator)
CN1CCN(C(=O)c2cc3c(c(-c4cccc(Br)c4)n2)[C@H](CCO)N(S(=O)C(C)(C)C)C3)CC1 (stereo not given in full)	D3 antag -50 (no result: D1 antagonist, D1 ag, D1 potentiator)
Cc1ccc(-c2c[n+](CC(=O)Nc3ccccc3C)c3n2CCC3)cc1	D3 antag -63
COc1ccc(NC(=O)c2cccc(N3C(=O)C4C5CCC(C5)C4C3=O)c2)cc1 (stereo not given)	D1 antagonist -79.9
O=C(O)c1ccc(CSc2nc(-c3ccccc3)cc(C(F)(F)F)n2)cc1	none
COc1cc(OC)c(OC)cc1/C=C1\Oc2cc(OS(C)(=O)=O)ccc2C1=O	D1 ag 53
O=C(NCc1ccccc1)C1CCN(S(=O)(=O)c2cccc3cccnc23)CC1	none
COc1ccc(CC2(CO)CCN(CC3=Cc4cc(Cl)ccc4OC3)CC2)cc1	D3 antag -75
CC(C)(C)OC(=O)n1cc(C(=O)c2ccccc2O)cn1	none
Cc1cccc(N(CC(=O)N/N=C/c2cc([N+](=O)[O-])ccc2Cl)S(C)(=O)=O)c1C	D1 antagonist -45
CCOc1ccc(CCNC(=O)CCc2cn(Cc3ccc(F)cc3)c3ccccc23)cc1	none (no result: D3 antag)
CNc1nc(SCC(=O)Nc2ccccc2)nc(N2CCOCC2)n1	none
CCOc1ccc(OCCCCNC(C)(C)C)cc1	D1 antagonist -81.1
COc1ccc(CN(C)S(=O)(=O)c2ccc3c(c2)OCCO3)cc1	none
Cc1ccc(S(=O)(=O)NCC(=O)N2CCOCCOCCOCC2)cc1	none
Cc1ccc2c(c1)c1nc3ccccc3nc1n2C	none
Cc1cccc2cc(COC(=O)c3ccccc3)c(=O)[nH]c12	D3 antag -51
COc1ccccc1NC(=S)NC(=O)C1CC1	D1 antagonist -42.3
COc1ccccc1CNC(=O)c1cc(-c2cc(F)ccc2OC(C)C)n[nH]1	D3 antag inconclusive (no result: D1 antagonist, D1 ag, D1 potentiator)
COc1ccccc1NS(=O)(=O)c1cc(C(=O)NC2CCN(Cc3ccccc3)CC2)ccc1C	D3 antag -92 (no result: D1 antagonist, D1 ag, D1 potentiator)
Cc1onc(-c2ccccc2)c1C(=O)NC(=S)Nc1sc2c(c1C#N)CCC(C)C2 (stereo not given)	D3 ag 34.9
Cc1ccc2c(Sc3ccccc3)c(C(=O)NCc3ccccc3F)[nH]c2c1	D1 antagonist -43.9 (no result: D3 antag)
CCCc1ccc(Oc2c(-c3ccc(O)c(C)c3O)n[nH]c2C)cc1	D1 ag 35, D3 antag -81
CCN(C(=O)CCS(=O)(=O)c1cccc2nsnc12)c1cccc(C)c1	D1 antagonist -57!
CSc1nc(-c2ccccc2)c(-c2ccccc2)[nH]1	D3 antag inconclusive
COc1ccc(OC)c(N/C(=N/C(=S)Nc2ccccc2)Nc2nc(C)cc(C)n2)c1	D1 antagonist -31
CCCc1cc2c(cc1N(C)S(=O)(=O)c1ccccc1)OCO2	none (no result: D1 antagonist, D1 ag, D1 potentiator)
CCOC(=O)CSc1nc2ccc(N)cc2s1	none
COc1cccc(-c2cnc3c(NC(C)=O)cc(-c4cccc(C(=O)NCCN(C)C)c4)cn23)c1	none (no result: D1 antagonist, D1 ag, D1 potentiator)
COc1ccc(-c2nc(CN3CCC(C(=O)N4CCOCC4)CC3)c(C)o2)cc1C	none
CC(=O)Nc1ccc(NC(=O)Nc2ccc(C)cc2C)cc1	none
O=C(COC(=O)CSc1ccc(F)cc1)NCCCc1ccccc1	none
CCOC(=O)C(=CNc1ccccc1C)C(=O)OCC	none
O=C(CCN1C(=O)/C(=C/c2cccs2)SC1=S)N1CCCCC1	D3 ag 33.6
CCN(CC)S(=O)(=O)c1ccc(SCC(=O)c2c(N)n(C3CC3)c(=O)[nH]c2=O)nc1	none (no result: D1 antagonist, D1 ag, D1 potentiator)
O=C(NC1=NCCS1)c1cc(-c2ccc(F)cc2)nc2ccccc12	D1 antagonist -36.7
CCOC(=O)c1c(NC(C)=O)c2c3c(sc2n1Cc1nc(-c2ccccc2OCC)oc1C)CCCC3	none (no result: D3 antag)
COc1cc(C(=O)N/N=C/c2ccc(OC)c(CN3CCN(c4ccc(F)cc4)CC3)c2)ccc1O	D3 antag -75
O=C(/C=C/c1cccc([N+](=O)[O-])c1)NCc1ccc2c(c1)OCO2	none
COC(=O)c1c(NC(=O)c2ccccc2)sc(Cc2ccccc2)c1C	none
O=C(NCc1nc(-c2ccc(C(F)(F)F)cc2)no1)Nc1ccc(OC(F)(F)F)cc1	D1 antagonist -37
Cc1cc(C)c(S(=O)(=O)N/N=C/c2ccc3c(c2)OCO3)c(C)c1	D1 antagonist -71.7, D3 antag -71.2
CCC(C)(C)n1nnnc1C(c1ccc(C)cc1)N1CCN(Cc2ccc3c(c2)OCO3)CC1 (stereo not given)	D3 antag -70
COc1cc(C2CC(=O)c3cnc(NC(=O)COc4ccccc4)nc3C2)cc(OC)c1OC (stereo not given)	D1 antagonist -30, D3 ag 36
CNC(=S)NC1CC2CCCC(C1)N2Cc1ccccc1OC (stereo not given)	D3 antag -61.6

From PubChem BioAssay
